The panel holds about 83,000 compounds, 20% with a hit somewhere; the sample as a whole holds those more often.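 Each cell line was grown in a 96-well plate and treated with one concentration of compound for 48 hours. Values below 10 were considered active.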 Unmarked numbers belong to inactive results. The source made the active and inactive calls.

Growth data for eight compounds are collected here from PubChem BioAssay (NCI).

Among the test systems are SK-MEL-2 melanoma; EKVX NSCLC; SN12C renal; UO-31 renal; TK-10 renal; ACHN renal; CAKI-1 renal; A498 renal; CCRF-CEM leukemia; MOLT-4 leukemia; SR leukemia; RPMI-8226 leukemia; OVCAR-8 ovarian; OVCAR-5 ovarian; OVCAR-4 ovarian; SK-OV-3 ovarian; IGROV1 ovarian; OVCAR-3 ovarian; HS 578T breast; NCI/ADR-RES ovarian.
What all share (assay): NCI-60 one-dose screen, 48 h (100 = growth as untreated, 0 = no growth, -100 = all killed)
Conditions in all cases: 10 µM unless noted

For the compound `C=C[C@H]1CCC/C=C/[C@@H]2C[C@H](O)C[C@H]2[C@H](O)/C=C/C(=O)O1`, the growth was -37.9% (active) in the experiment with SK-MEL-2 melanoma; 3.38% (active) with EKVX NSCLC; 5.71% (active) in the experiment with SN12C renal; -11.2% (active) in the experiment with UO-31 renal; -45.6% (active) with TK-10 renal; 5.96% (active) in the experiment with ACHN renal. The growth with CAKI-1 renal is -1.92% (active); in the experiment with A498 renal, -48.7% (active); with CCRF-CEM leukemia, 7.38% (active); in the experiment on MOLT-4 leukemia, 0.424% (active); with SR leukemia, 0.87% (active); in the experiment on RPMI-8226 leukemia, -4.42% (active). Further, the growth is 2.59% (active) with OVCAR-8 ovarian; 13.4% with OVCAR-5 ovarian; 8% (active) in the experiment with OVCAR-4 ovarian; 26.3% in the experiment on SK-OV-3 ovarian; -0.584% (active) in the experiment with IGROV1 ovarian; -62.7% (active) in the experiment on OVCAR-3 ovarian. Further, the values for the growth in the experiment on HS 578T breast and with NCI/ADR-RES ovarian were 18.8% and 5.21% (active), respectively.

Turning to `COc1cnc2c(c1)C(=O)c1c-2n(CCCNC(C)C)c(=O)c2cc(Cl)ccc12`, the growth was 70.2% in the experiment on SK-MEL-2 melanoma; -32.7% (active) with EKVX NSCLC; 17.3% in the experiment with SN12C renal; -81.7% (active) in the experiment on UO-31 renal; -89.1% (active) in the experiment on TK-10 renal; -100% (active) with ACHN renal. Further, the growth in the experiment with CAKI-1 renal was 28.8%; with A498 renal, -2.79% (active); with CCRF-CEM leukemia, -41.1% (active); with MOLT-4 leukemia, -47% (active); in the experiment on SR leukemia, -52.1% (active); in the experiment on RPMI-8226 leukemia, -59% (active). Also, the growth is -41.6% (active) in the experiment with OVCAR-8 ovarian; -56.1% (active) in the experiment with OVCAR-5 ovarian; -77% (active) in the experiment on OVCAR-4 ovarian; -5.05% (active) in the experiment on SK-OV-3 ovarian; -57% (active) in the experiment on IGROV1 ovarian; -78.3% (active) in the experiment with OVCAR-3 ovarian. For the same compound, the figures for the growth with HS 578T breast and in the experiment with NCI/ADR-RES ovarian were 58.1% and -9.91% (active), respectively.

`CC(C)(c1ccccc1)c1cc(O)c(C(C)(C)c2ccccc2)cc1O`: the growth is 10.4% with SK-MEL-2 melanoma; 33% in the experiment on EKVX NSCLC; 22.4% with SN12C renal; 17.2% in the experiment with UO-31 renal; 36.1% with TK-10 renal; 44% in the experiment with ACHN renal. For the same compound, the growth was 31.6% in the experiment with CAKI-1 renal; 8.74% (active) in the experiment with A498 renal; 15.3% in the experiment on CCRF-CEM leukemia; -17.8% (active) in the experiment with MOLT-4 leukemia; 18.5% in the experiment on SR leukemia; 9.65% (active) in the experiment with RPMI-8226 leukemia. For the same compound, the growth with OVCAR-8 ovarian is 45.6%; with OVCAR-5 ovarian, 78.8%; with OVCAR-4 ovarian it was 30.8%; in the experiment on SK-OV-3 ovarian it was 43.1%; in the experiment with IGROV1 ovarian it was 42.4%; in the experiment with OVCAR-3 ovarian, 38.9%. The growth in the experiment on HS 578T breast was 47.4%; in the experiment on NCI/ADR-RES ovarian it was 43.7%.

As to `C=C1C(=O)O[C@H]2[C@H]1CC/C(COC(=O)NCc1cccc(OC)c1)=C\CC[C@@]1(C)O[C@@H]21`, the growth is 40.9% in the experiment on SK-MEL-2 melanoma; 54.8% with EKVX NSCLC; 31.6% in the experiment on SN12C renal; -9.04% (active) in the experiment on UO-31 renal; -11.7% (active) in the experiment on TK-10 renal; 2.37% (active) with ACHN renal. Besides, the growth in the experiment on CAKI-1 renal is 10.4%; with A498 renal it was 81.1%; with CCRF-CEM leukemia, -15% (active); in the experiment on MOLT-4 leukemia, -7.57% (active); in the experiment with SR leukemia it was 8.59% (active); in the experiment on RPMI-8226 leukemia it was -23.1% (active). Also, the growth in the experiment on OVCAR-8 ovarian is 46.1%; in the experiment on OVCAR-5 ovarian, 66.6%; with OVCAR-4 ovarian it was 49%; in the experiment on SK-OV-3 ovarian, 71.6%; with IGROV1 ovarian it was 32.8%; with OVCAR-3 ovarian it was -7.55% (active). Moreover, the growth in the experiment on HS 578T breast was 75.7%; in the experiment with NCI/ADR-RES ovarian, 57.3%.

On to `Cn1c(-c2ccccc2)cc(=O)n1-c1ccccc1`, for which the growth is 121% in the experiment on SK-MEL-2 melanoma; 93.7% with EKVX NSCLC; 107% with SN12C renal; 101% in the experiment with UO-31 renal; 116% with TK-10 renal; 109% in the experiment with ACHN renal. Moreover, the growth is 95.6% in the experiment with CAKI-1 renal; 89.1% in the experiment on A498 renal; 91.1% with CCRF-CEM leukemia; 99.6% in the experiment on MOLT-4 leukemia; 101% with SR leukemia; 96.5% with RPMI-8226 leukemia. For the same compound, the growth in the experiment on OVCAR-8 ovarian is 107%; in the experiment with OVCAR-5 ovarian, 104%; in the experiment on OVCAR-4 ovarian it was 103%; in the experiment on SK-OV-3 ovarian, 110%; in the experiment with IGROV1 ovarian it was 114%; in the experiment with OVCAR-3 ovarian, 124%. Further, the growth in the experiment on HS 578T breast is 115%; in the experiment with NCI/ADR-RES ovarian, 112%.

With `O=C(Nc1ccc([N+](=O)[O-])cc1)c1cc2ccccc2cc1O`, the growth in the experiment with SK-MEL-2 melanoma is -66.7% (active); with EKVX NSCLC it was 2.38% (active); with SN12C renal it was 1.45% (active); in the experiment on UO-31 renal, -7.29% (active); in the experiment on TK-10 renal it was -19.5% (active); in the experiment with ACHN renal it was -6.44% (active). In addition, the growth in the experiment with CAKI-1 renal was -13.7% (active); in the experiment with A498 renal, -42.5% (active); with CCRF-CEM leukemia, 1.14% (active); in the experiment on MOLT-4 leukemia it was -7.97% (active); in the experiment with SR leukemia it was -17.1% (active); in the experiment with RPMI-8226 leukemia, -26.9% (active). In addition, the growth was 0.735% (active) with OVCAR-8 ovarian; 20.7% in the experiment with OVCAR-5 ovarian; 1.96% (active) in the experiment with OVCAR-4 ovarian; 9.58% (active) in the experiment on SK-OV-3 ovarian; 15.2% in the experiment on IGROV1 ovarian; 83.6% in the experiment on OVCAR-3 ovarian. Further, the growth was -19.9% (active) in the experiment with HS 578T breast and -9.03% (active) in the experiment on NCI/ADR-RES ovarian.

For the compound `O=C(CCCCCCN1CC(=O)N2[C@@H](c3ccc(Cl)c(Cl)c3)c3[nH]c4ccccc4c3C[C@H]2C1=O)NO`, the growth with SK-MEL-2 melanoma was 79.9%; in the experiment with EKVX NSCLC, 64.6%; in the experiment with SN12C renal it was 60.8%; in the experiment with UO-31 renal, 57%; in the experiment with TK-10 renal, 40.3%; in the experiment with ACHN renal it was 70.2%. Also, the growth in the experiment with CAKI-1 renal was 48.7%; in the experiment with A498 renal it was 86%; in the experiment with CCRF-CEM leukemia, 7.73% (active); with MOLT-4 leukemia, 8.86% (active); in the experiment with SR leukemia, 7.56% (active); with RPMI-8226 leukemia it was 6.04% (active). In addition, the growth was 50.3% in the experiment with OVCAR-8 ovarian; 46.3% in the experiment on OVCAR-5 ovarian; 45.6% with OVCAR-4 ovarian; 73.6% in the experiment with SK-OV-3 ovarian; -10.5% (active) with IGROV1 ovarian; 35.3% with OVCAR-3 ovarian. In addition, the growth in the experiment with HS 578T breast was 64.8%; with NCI/ADR-RES ovarian it was 93.3%.

On to `CN1C2CCC1/C(=C\c1ccc(F)cc1)C(=O)/C2=C/c1ccc(F)cc1`, for which the growth in the experiment on SK-MEL-2 melanoma is 50%; with EKVX NSCLC, 60.4%; with SN12C renal, 37.8%; in the experiment with UO-31 renal it was 49.7%; in the experiment with TK-10 renal, 73.1%; with ACHN renal, 55.5%. Also, the growth with CAKI-1 renal was 54.8%; in the experiment on A498 renal, 73.3%; with CCRF-CEM leukemia, 16.5%; in the experiment on MOLT-4 leukemia, 9.91% (active); with SR leukemia, 21.6%; with RPMI-8226 leukemia it was 11%. Also, the growth with OVCAR-8 ovarian was -19.8% (active); with OVCAR-5 ovarian, 72.3%; with OVCAR-4 ovarian it was 39.1%; in the experiment with SK-OV-3 ovarian, 79.8%; in the experiment with IGROV1 ovarian, 61.9%; in the experiment with OVCAR-3 ovarian, 21%. Besides, the growth in the experiment on HS 578T breast was 75%; with NCI/ADR-RES ovarian, 20.2%.
